# Assay results reported in PubChem BioAssay AID624309 (Sanford-Burnham Center for Chemical Genomics, 2012).
# Out of some 2,000 compounds screened, about 260 (13%) were called active. Cut-off read from the data, not from the text of the source: active = inhibition mostly above about 42% (no sharp cut-off); inactive = mostly below about 42%. Not all results are given here.
# System: Nicotinate mononucleotide adenylyltransferase NadD (Staphylococcus aureus N315)
# Assay: inhibitors of S. aureus NadD, confirmation, biochemical, colorimetric, single concentration (AID 624309)
# Details: purified S. aureus NadD, colorimetric enzyme assay; at 20 µM; stronger effect = higher value
row,SMILES,inhibition
1,Nc1nc2n(n1)C(c1ccco1)CC(c1ccc(Cl)c(Cl)c1)N2 (stereo unspecified),13.2% (inactive)
2,Cc1ccc(Nc2nc(-c3sc(NC(=O)c4ccccc4)nc3C)cs2)cc1,38.5% (inactive)
3,Cc1ccc(NS(=O)(=O)c2ccc(N/N=C/c3ccccc3OCC(=O)O)c([N+](=O)[O-])c2)c(C)c1,64.9% (active)
4,Cc1nn2c(c1-c1ccccc1)N=C(c1ccco1)CC2c1ccccc1 (stereo unspecified),21.2% (inactive)
5,Cc1cc2nc(-c3ccco3)c(Cc3cccc(F)c3)n2c(C)c1Br,22.4% (inactive)
6,C=CC1=C(C(=O)O)N2C(=O)[C@@H](NC(=O)/C(=N/OCC(=O)O)c3csc(N)n3)[C@H]2SC1,95.8% (active)
7,Cc1ccc(C(=O)NNC(=O)c2cc3cc4ccccc4nc3s2)cc1,65.5% (active)
8,CCOc1cc(/C=C2/N=C(c3ccc(C(C)(C)C)cc3)OC2=O)cc(Cl)c1OS(C)(=O)=O,11.4% (inactive)
9,O=C(Nc1nnc(-c2ccccc2)o1)c1cc(-c2cccs2)nc2ccccc12,55.5% (active)
10,CCCCCCC(=O)Nc1nc(C)c(-c2csc(Nc3cc(Cl)ccc3OC)n2)s1,5.75% (inactive)
11,Cc1cc(C(=O)CSc2nc(N)cc(=O)[nH]2)c(C)n1CCc1ccc(Cl)cc1,21.5% (inactive)
12,C[C@H](CO)N1C[C@H](C)[C@H](CN(C)C(=O)Nc2ccc(C(F)(F)F)cc2)Oc2c(NC(=O)c3ccncc3)cccc2C1=O,27.5% (inactive)
13,O=C1NC[C@H](Cc2ccc(O)cc2)N(C[C@@H]2CCCN2C[C@H](Cc2ccccc2)N2C[C@H](Cc3ccccc3)N(CC3CCCCC3)C(=O)C2=O)C1=O,38.1% (inactive)
14,Cn1c2ccccc2c(=O)c2c(=O)n(Cc3ccco3)c(COc3ccccc3)nc21,10.4% (inactive)
15,CCOc1ccc(CCN2C(=S)N([C@@H](CC(C)C)CN3CCC[C@@H]3CN3C(=S)NC[C@@H]3Cc3ccc(O)cc3)C[C@@H]2Cc2ccc(O)cc2)cc1,29.1% (inactive)
16,O=C(Nc1cccc(-c2nc3ccccc3[nH]2)c1)c1ccc(C(=O)Nc2cccc(-c3nc4ccccc4[nH]3)c2)cc1,34.9% (inactive)

row,SMILES,inhibition
1,COc1ccc(NS(=O)(=O)c2cc(NC(=O)CC(=O)c3ccc([N+](=O)[O-])cc3)ccc2C)cc1,28.1% (inactive)
2,CCOc1ccc2nc(/N=C/c3nc(-c4ccccc4)oc3O)sc2c1,5.96% (inactive)
3,O=C(NC(Cc1c[nH]c2ccccc12)C(=O)N/N=C/c1ccc(Br)cc1)c1cccs1 (stereo unspecified),25.7% (inactive)
4,COC(=O)c1ccc2nc(-c3ccc(C)cc3)c(Cc3ccc(OC)cc3C)n2c1,12.6% (inactive)
5,O=C(COc1ccc([N+](=O)[O-])cc1)Nc1ccc(N2CCCC2)cc1,-0.14% (inactive)
6,Cc1nc(N2CCN(c3ccccn3)CC2)c2c(C)c(C(=O)Nc3ccc(F)c(Cl)c3)sc2n1,3.33% (inactive)
7,COc1cccc(OCc2cc(/C=N/NC(=O)c3nc(Cl)c(Cl)c(N)c3Cl)ccc2OC)c1,25.3% (inactive)
8,COc1cc(C2CC(=O)N3CN(Cc4ccccc4)CSC3=C2C#N)ccc1OCc1ccccc1 (stereo unspecified),4.07% (inactive)
9,Cc1ccc(Cn2nnc3c(=O)[nH]c(C4CCN(S(=O)(=O)/C=C/c5ccccc5)CC4)nc32)cc1,37% (inactive)
10,S=c1[nH]nc(-c2cccs2)n1/N=C/c1cn(-c2ccccc2)nc1-c1ccc(Cl)cc1,6.28% (inactive)
11,C/C(=N\NC(=O)CNc1cccc2ccccc12)c1ccc(Br)s1,8.07% (inactive)
12,COc1ccc([N+](=O)[O-])cc1NC(=O)CC1SC(=Nc2cccc(C)c2C)N(/N=C(\C)c2ccc(C)cc2)C1=O (stereo unspecified),-2.98% (inactive)
13,Cc1cc(N2C(=O)C(O)=C(C(=O)c3ccc(C)o3)C2c2ccc(OCc3ccccc3)cc2)no1 (stereo unspecified),51.4% (active)
14,Cc1ccc(C(=O)COC(=O)c2cccc(N3C(=O)c4c(C)nc5ccccc5c4C3=O)c2)cc1C,0.6% (inactive)
15,COc1ccc(-n2c(SCC(=O)Nc3sc4c(c3C#N)CCCC4)nnc2-c2ccc(O)cc2)cc1,6.59% (inactive)
